HCMV antiviral: human cytomegalovirus inhibition; activity change, negative = inhibition, % at 57.5 µM; AID 1259415; HFF cells, HCMV-luciferase reporter, 72 h; hits give low values; 410,000 tested, 4.5% active; in the data active means activity change below about -60%; inconclusive means no clear call, values can overlap the other calls; inactive means above about -39%
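Two compound doses tested in HFFs infected with HCMV-luciferase, MOI 1 PFU/cell, 72 h at 37C. Lysate luminescence read with OneGlo; data normalized against buffer-only and 10uM Salinomycin inhibitor controls.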
LASV entry inh: blocks Lassa virus binding to or entry into cells | Lassa virus pseudotype entry inhibition, cell reporter | Potency, µM (top dose mostly 37.9 µM), for the others: at the highest dose activity change, negative = inhibition, most hits filed as inhibitors | 300,000 tested, 1.2% active; calls by dose curve; tested in HEK293 cells; further: potency means the concentration at half of the fitted maximal effect; nearly all actives have a fitted effect of over 50% in size
Marburg entry inh: inhibitors of Marburg virus binding or cell entry; Marburg virus pseudotyped entry inhibition, cell reporter; Potency, µM (series often up to 37.8 µM), inactives show at the highest dose activity change, negative = inhibition, hits mostly inhibitors; 300,000 tested, 1.8% active; calls by dose curve; tested in HEK293 cells; further: potency means the concentration at half of the fitted maximal effect
FMDV antiviral: antivirals against foot and mouth disease virus | Potency, µM (doses to about 57.9 µM), without a hit: top-dose activity change, negative = inhibition, most hits filed as inhibitors | FMDV antiviral cell-based qHTS | 410,000 tested, 1.2% active; calls by dose curve; tested in HEK293T cells; further: read-out not given here; potency means the concentration at half of the fitted maximal effect; nearly all actives have a fitted effect of over 45% in size
* hit, by the source's call; ? = inconclusive; nt = not tested or not shown; [ ] = remark or other dose. Sampled rows, rich in hits. Any-hit rate of the full collection: about 6.2%. On the % scale 0 is the no-effect control and ±100 the full control effect.

SMILES	HCMV antiviral	LASV entry inh	Marburg entry inh	FMDV antiviral
CC(C)(C)c1ccc(/C=N/Nc2cccc(C(=O)O)c2)cc1	159.8	nt	nt	44.7µM*
O=C(N/N=C/c1cccnc1)c1ccccc1	?	nt	nt	0.0%
CCC1CCCCN1C(=O)c1cc(COc2ccc3ncccc3c2)on1 (stereo unspecified)	-91.0*	?	?	?
CN1C(=O)c2ccccc2Sc2ccc(NC(=O)Cc3c(F)cccc3Cl)cc21	-81.9*	?	nt	-29.1%
COc1ccc(C2=NNC(=Nc3cc(S(=O)(=O)N(C)C)ccc3C)SC2)c(OC)c1	-97.5*	nt	nt	?
Cc1sc2ncnc(N3CCCCC3)c2c1C	?	-3.0%	-7.5%	?
COCCN1C(=O)C2=C(C1=O)C1N(C)c3ccccc3[C@@]13C[C@@H](CO)N(C(=O)CCC(=O)OC)C3=N2 (stereo partly specified)	nt	nt	5.1%[14.2 µM]	nt
CC(C)(C)c1ccc(S(=O)(=O)N2CC3CC(C2)c2cccc(=O)n2C3)cc1 (stereo unspecified)	-8.3	4.7%	17.3%	nt
O=C(Nn1c(O)c(C=C2N=c3ccccc3=N2)sc1=S)c1ccccc1Cl	-91.2*	?	-5.0%	-10.3%
COc1ccc([N+](=O)[O-])cc1NC(=S)NC(NC(=O)C(c1ccccc1)c1ccccc1)C(Cl)(Cl)Cl (stereo unspecified)	-105.7*	?	?	?
CCN1/C(=C\C(C)=O)Sc2ccc(OC)cc21	nt	-5.5%	-0.1%	8.3%
O=C(Nc1ccc2c(c1)N(S(=O)(=O)c1cccs1)CCC2)c1c(F)cccc1F	-35.6	?	?	27.6%
CCc1ccc(NC(=O)CSc2nccn2-c2ccc(OC)cc2)cc1	-99.6*	-25.6%[46.1 µM]	nt	-23.8%
O=C1C=C(c2cccs2)C[C@H](c2ccccc2)[C@H]1n1nnc([N+](=O)[O-])n1	-80.2*	?	1.26µM*	-1.9%
Ic1ccccc1CN[C@@H]1C2CCN(CC2)[C@H]1C(c1ccccc1)c1ccccc1	nt	nt	4.61µM*	nt
O=C(Nc1ccc2c(c1)CCCN2C(=O)c1cccs1)c1ccccc1Cl	-67.1*	?	nt	-17.0%
O=C(Nc1ccc2c(c1)CCCN2C(=O)c1ccco1)c1cc([N+](=O)[O-])ccc1Cl	-5.8	2.51µM*	?	?
CN(CC(=O)Nc1ccc(Cl)cc1)S(=O)(=O)c1cccc2cccnc12	58.8	nt	nt	-14.1%
Cc1cc2ncc(-c3cccc(Br)c3)nc2cc1C	132.9	nt	nt	nt
O=C(Nc1ccc(N2CCN(C(=O)c3ccco3)CC2)cc1)c1ccc([N+](=O)[O-])cc1Cl	-2.9	nt	nt	?
CCOC(=O)N1CCN(C(=O)c2ccc3nc4ccsc4c(=O)n3c2)CC1	38.6	nt	nt	-16.8%
c1cncc(-c2nn3c(Cn4nnc5ccccc54)nnc3s2)c1	35.6	-0.2%	3.26µM*	22.0%
O=C(O)CCCCNCc1ccccc1	-11.5	14.2%	13.6%	nt
CC(=O)c1ccc(OCC(O)CN2CCN(S(=O)(=O)c3c(C)c(C)cc(C)c3C)CC2)cc1 (stereo unspecified)	-72.5*	?	?	-19.2%
Fc1ccc(-c2cc(-c3nnc4n3CCCCC4)c3ccccc3n2)cc1	29.1	0.3%	15.2%	-21.0%
SMILES	HCMV antiviral	LASV entry inh	Marburg entry inh	FMDV antiviral
CCn1c(CN2CCCCC2)nc2cc(NC(=O)c3ccc([N+](=O)[O-])cc3)ccc21	-28.5	-2.0%[46.1 µM]	?	?
O=C(Cc1ccccc1)Nc1c(C(=O)N2CCN(c3ccc(F)cc3)CC2)oc2ccccc12	-20.6	-24.4%[46.1 µM]	nt	60.0%
O=C(NC1CC(=O)N(c2cccc(F)c2)C1)C1CCCC1 (stereo unspecified)	-9.2	3.4%[46.1 µM]	nt	-7.0%
COCCC1CCCCN1C(=O)c1cc(COc2ccc(-n3cncn3)cc2)on1 (stereo unspecified)	-74.0*	?	?	?
O=C1C(=O)c2cccnc2-c2ncccc21	-99.1*	nt	nt	3.98µM*
CN1C(=O)C(CC(=O)Nc2ccccc2F)N(NC(=O)c2ccc(Br)cc2)C1=S (stereo unspecified)	-0.2	-14.7%[46.1 µM]	12.6µM*	11.9%
CC1(C)CC(=O)/C(=C\c2cccc([N+](=O)[O-])c2)C(C)(C)N1	-85.9*	?	?	?
Cc1ccc(S(=O)(=O)n2cnc3cc([N+](=O)[O-])ccc32)cc1C	-14.4	2.1%	0.7%	-11.8%
Fc1ccc(NC(=S)NCCc2ccccc2)c(F)c1F	-74.3*	-21.1%	-10.5%	nt
NS(=O)(=O)C#Cc1ccccc1	nt	5.8µM*	?	?
Cc1ccc(C)c(N(C(=O)Cn2nnc3ccccc32)C(C(=O)NC(C)(C)C)c2ccsc2)c1 (stereo unspecified)	-77.7*	-2.3%	2.1%	nt
CN(CC(=O)NC1CCCCCCC1)S(=O)(=O)c1cccc2cccnc12	-62.3*	nt	nt	-20.6%
Cc1ccccc1-n1c2nc(=O)[nH]c(=O)c-2cc2c(Cl)cccc21	-9.5	-22.8%[46.1 µM]	nt	-27.4%
N#Cc1c(N2CCCC(O)C2)nc(N)c2c(N)nc3c(c12)CC(=O)N3C12CC3CC(CC(C3)C1)C2 (stereo unspecified)	69.8	8.2µM*	?	-25.9%
CCc1ccccc1NC(=O)CN1CCN(C(=O)C(C)NC(=O)c2ccc(Cl)cc2)CC1 (stereo unspecified)	-27.6	-13.7%	-17.2%	-19.6%
COc1ccc(Nc2cc3c(cn2)cc(-c2cnn(C)c2)n3Cc2ccccc2)cc1OC	-7.6	nt	nt	nt
Cc1ccc(OCCN2CCCC2)cc1	0.5	nt	nt	-15.4%
Cc1ccc(NC(=O)c2ccccc2)cc1-n1cnnn1	-73.2*	-0.7%[46.1 µM]	0.2%[46.1 µM]	24.8%
CC1CCCN(CC(O)CN2CCN(CC(O)CN3CCCC(C)C3)C(C)C2)C1 (stereo unspecified)	-12.9	3.2%[46.1 µM]	1.12µM*	5.3%
CCOC(=O)C1=CC[C@@H](c2cccc(Br)c2)N(S(=O)(=O)c2ccc(F)cc2)[C@H]1c1cccc(Cl)c1	-73.5*	nt	nt	-1.9%
COc1cc(C2c3cc4c(cc3CC3COC(=O)C32)OCO4)cc(OC)c1O (stereo unspecified)	-90.2*	?	?	-12.5%
COc1ccc(-c2cc(=O)c3ccccc3o2)cc1OC	nt	nt	nt	0.0%
O=C1c2cccnc2-c2ncccc21	-23.7	3.1%	2.3%	1.3%
Cc1cc(C)cc([C@H]2C[C@]34CN(Cc5ccccc5)[S+](=O)([O-])[C@@H]3C[C@@H]2O4)c1	nt	4.7%[46.1 µM]	nt	nt
O=C(N/N=C/c1c[nH]c2ccccc12)c1cc(Br)ccc1O	18.9	nt	nt	42.0%
SMILES	HCMV antiviral	LASV entry inh	Marburg entry inh	FMDV antiviral
COc1ccc(N2CCN(C(=O)CSc3ccc([N+](=O)[O-])cc3)CC2)cc1	-65.0*	5.8%	20.0%[46.1 µM]	?
O=C(c1cn(C2CCCN(Cc3cc(Cl)ccc3O)C2)nn1)N1CCCCC1 (stereo unspecified)	nt	nt	nt	-13.8%
O=S(=O)(c1ccc(Br)cc1)N1CCN(c2cc(-c3ccccc3)nc3ncnn23)CC1	?	?	?	-16.9%
S=C(NCCc1ccccc1)Nc1cnc2ccccc2c1	-63.2*	nt	nt	80.9%
CCN1C(=O)S/C(=C/c2ccc(Sc3nc4ccccc4[nH]3)o2)C1=O	-65.3*	?	?	15.8µM*
COC1=C(Br)C(=O)c2ncccc2C1=O	-69.0*	?	?	35.5µM*
Cc1nc(N2CCN(S(=O)(=O)c3ccc(F)cc3)CC2)c2c(-c3cccs3)csc2n1	-65.6*	?	?	?
CCCCC1OC23CCCCC2C(C#N)(C(=N)O3)C1(C#N)C#N (stereo unspecified)	43.1	-16.4%	6.5%	25.1µM*

Assay outcomes: PubChem BioAssay, National Center for Advancing Translational Sciences (NCATS)
